Sampled rows, rich in hits. Any-hit rate of the full collection: about 4%.
MazEF act: MazEF (E. coli) toxin RNase activation | P0AE70 | FAM/BHQ RNA-DNA oligo cleavage fluorescence, 5 h | activation, % at 20 µM | actives 0.32% (n = 350,000) | AID 504720; in the data active = activation above about 50%
Target sequence (P0AE70 whole entry, looked up): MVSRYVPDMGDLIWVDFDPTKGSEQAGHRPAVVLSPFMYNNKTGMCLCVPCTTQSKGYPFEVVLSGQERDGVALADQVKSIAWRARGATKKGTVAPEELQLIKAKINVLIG
Autofluor counter: flagged as autofluorescent in microsphere protease counterscreen; actives 3.1% (n = 360,000); compound autofluorescence counterscreen, microsphere flow cytometry; hits give high values; fluorescence intensity (test concentration not listed); in the data active = fluorescence intensity above about 16000; inconclusive = no clear call, values can overlap the other calls
VHR inh abs: DUSP3 (human) phosphatase inhibition; inhibition, % at 13.3 µM; actives 0.52% (n = 290,000); recombinant VHR phosphatase, pNPP absorbance; in the data active = inhibition above about 50%
Target sequence (P51452 whole entry, looked up): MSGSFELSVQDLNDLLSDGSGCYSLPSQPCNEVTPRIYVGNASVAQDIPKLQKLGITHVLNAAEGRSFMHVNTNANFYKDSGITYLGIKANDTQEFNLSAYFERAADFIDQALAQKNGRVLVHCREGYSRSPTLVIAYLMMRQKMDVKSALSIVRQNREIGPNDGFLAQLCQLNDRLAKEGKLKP
BoNT-A LC inh2: blocks Botulinum neurotoxin A light chain protease; actives 0.17% (n = 360,000); multiplex microsphere protease substrate cleavage, flow cytometry; inhibition, % at 10 µM
Anthrax LF prot: anthrax lethal factor protease inhibition; P15917; multiplex microsphere protease cleavage assay, LF; inhibition, % at 10 µM; actives 0.12% (n = 360,000)
BoNT-F LC inh: blocks Botulinum neurotoxin F light chain protease. Multiplex microsphere protease cleavage assay, flow cytometry. inhibition, % at 10 µM. actives 0.22% (n = 360,000). AID 588497; in the data active = inhibition above about 35%, passing the limit was not always enough; inconclusive = no clear call, values can overlap the other calls
Each line names hits and unclear results; the compound was inactive in the other large screens. Cut-off read from the data, not from the text of the source, unless noted: active = inhibition above about 30%; inconclusive = no clear call, values can overlap the other calls; inactive = below that.

Cc1ccc(NC(=O)N2CCCC2C(=O)NCCC2=CCCCC2)cc1 (centres undefined)	Autofluor counter 18611, BoNT-A LC inh2 inconclusive
CC(C)(C)c1csc(NC(=O)CSc2nc3ccccc3c(=O)[nH]2)n1	Autofluor counter 19081, BoNT-A LC inh2 inconclusive
CCCCn1c(O)c(C(C)=NCc2ccc(F)cc2)c(=O)[nH]c1=O	Autofluor counter 23819
CCOC(=O)c1ccccc1NC(=O)CSc1nnc(COc2ccccc2C)n1C	Autofluor counter 17960, BoNT-A LC inh2 inconclusive
CCn1c(=S)[nH]c2cc(Cl)ccc21	BoNT-A LC inh2 inconclusive, BoNT-F LC inh inconclusive
CCc1ccc(C(=O)OCC(=O)N(CCOC)c2c(N)n(Cc3ccccc3)c(=O)[nH]c2=O)cc1	BoNT-F LC inh 47 (no result: VHR inh abs)
CN1CCc2c([nH]c3ccccc23)C1	none
CC(C)C(=O)c1cc2c(cc1NC(=O)c1ccccc1)OCCO2	Autofluor counter 23685, BoNT-A LC inh2 inconclusive
CCC(=O)Nc1ccccc1C(=O)NC1CCCCC1	Autofluor counter 21479
Cc1ccc2nc(SCC(=O)c3c(N)n(C)c(=O)n(C)c3=O)[nH]c2c1	none
CCCOC(=O)Nc1ccc(N2CCCCC2)cc1	Autofluor counter 22287
O=C(O)c1ccc(-c2ccc(Cl)cc2Cl)o1	none
C=CCN(C)NC(=O)Nc1ccccc1	none
CC1(C)C(C=C(Cl)Cl)C1C(=O)N1CCN(c2ccccc2)CC1 (centres undefined)	Autofluor counter 22705
CNC(=O)COC(=O)[C@@H](Nc1ccc(S(=O)(=O)N2CCOCC2)cc1[N+](=O)[O-])C(C)C	none
Cc1ccc(NC(=O)c2ccc(C)cc2)cc1	none (no result: VHR inh abs)
O=C1NC2(CCc3ccccc32)C(=O)N1CCOc1ccc(Cl)cc1 (centres undefined)	none
O=C(Cn1nc(-c2cccc(Cl)c2)ccc1=O)Nc1cccnc1	Autofluor counter 23773, BoNT-A LC inh2 inconclusive
CCC(=O)Nc1nc(C)c(C(=O)N2CCCCC2)s1	none
Cc1nn(C(C)c2n[nH]c(=S)n2-c2cccc(Cl)c2)c(C)c1[N+](=O)[O-] (centres undefined)	Autofluor counter 18732
COc1ccc(C(=O)Nn2c(SCC(=O)N3CCC(C)CC3)nc3ccccc3c2=O)cc1	Autofluor counter 20975, BoNT-A LC inh2 inconclusive
Cc1ccc(-c2noc(COc3ccccc3C)n2)cc1	none
Cc1cc(=O)n2nc(N3CCC(C(=O)NCc4ccccc4)CC3)sc2n1	VHR inh abs 52
COc1ccc(C2NC(=O)NC(O)(C(F)(F)F)C2C(=O)c2ccccc2)cc1OC (centres undefined)	Autofluor counter inconclusive
COc1cc2c(cc1OC)C(=S)NC1(CCCC1)C2	none
O=C(O)c1ccc(S(=O)(=O)N2CCc3ccccc3C2)cc1	none
CCc1ccc(-c2cc(C)no2)cc1S(=O)(=O)Nc1ccc(C)cn1	none
COc1ccc(-n2nc(C(=O)NCC(=O)N3CCN(C)CC3)c3ccccc3c2=O)cc1	none
CCCOc1ccc(-c2nnc(-c3ccco3)o2)cc1	Autofluor counter 21565
O=C(O)C1CSC2(c3ccc(F)cc3)CCC(=O)N12 (centres undefined)	none
COc1ccc(C(=O)N2CCCC(C(=O)N3CCCCCC3)C2)cc1 (centres undefined)	Autofluor counter 20377
CCCCC(=O)Nc1ccc(N2CCCC2)cc1	none (no result: VHR inh abs)
O=S(=O)(NCCOc1ccccc1)c1ccc2ccccc2c1	Autofluor counter 19154, BoNT-A LC inh2 inconclusive
Fc1ccc(CSc2nnc(-c3cnccn3)n2Cc2ccco2)cc1	Autofluor counter 24676
COc1ccc2nc(NC(=O)c3ccoc3C)sc2c1	Autofluor counter 21922
O=C1CN(C(=O)COC(=O)C2CCN(S(=O)(=O)c3ccccc3C(F)(F)F)CC2)c2ccccc2N1	Autofluor counter inconclusive, BoNT-A LC inh2 inconclusive, Anthrax LF prot inconclusive
Cc1ccc(NC(=S)N/N=C/c2ccc([N+](=O)[O-])s2)cc1	BoNT-A LC inh2 47.3
COc1ccc(S(=O)(=O)N2CCSC2c2ccccc2)cc1 (centres undefined)	none
O=c1oc(C2(O)CCCCC2)cc2ccc(/C=C/c3ccc(F)cc3)cc12	none (no result: VHR inh abs)
COC(=O)c1ccc(CSc2nnc3ccccn23)o1	none
NC(=O)CC(NC(=O)Cc1cccc2ccccc12)c1ccc(N2CCC(Br)CC2)c([N+](=O)[O-])c1 (centres undefined)	none
Cc1cc(C)c2cc(C#N)c(SCC(=O)Nc3cc(C)on3)nc2c1	none
Cc1c(C(=O)O)oc2ccc(S(=O)(=O)NCc3ccc(F)cc3)cc12	Autofluor counter 24054
Cc1ccccc1CNS(=O)(=O)c1csc(C(N)=O)c1	VHR inh abs 56
CCc1cc2c(=O)c(-c3nc4ccccc4n3C)c(C)oc2c(CN2CCN(C)CC2)c1O	none (no result: MazEF act, Autofluor counter, BoNT-A LC inh2, Anthrax LF prot, BoNT-F LC inh)
COc1ccc(-c2nnc(CSc3nnc(-c4ccncc4)n3C3CCCCC3)o2)cc1OC	Autofluor counter 19681, BoNT-A LC inh2 inconclusive
COCCn1c(Cc2ccccc2)nnc1SCC(=O)N1CCOCC1	none
Cc1ccc(S(=O)(=O)c2cc3c(=O)n4ccccc4nc3n(Cc3ccco3)c2=N)cc1C	none (no result: Autofluor counter, BoNT-A LC inh2, Anthrax LF prot, BoNT-F LC inh)
CNC(=O)NC1CCCCc2sccc21 (centres undefined)	Autofluor counter 16866
COc1ccc(CC(=O)NCc2cccs2)cc1OC	none
CN(C)S(=O)(=O)c1cccc(-n2sc3ccccc3c2=O)c1	BoNT-A LC inh2 33.1
CCc1nc2ccc(C(=O)Nc3cc(-c4ccccc4)ccc3OC)cn2c1N(C)Cc1ccc(Cl)cc1	none (no result: MazEF act, VHR inh abs)
Clc1ccc(Cn2ccc(-c3ccc4c(c3)OCO4)n2)cc1Cl	Autofluor counter 23441
Nc1nc(N2CCCCC2)nc(N2CCCCC2)n1	VHR inh abs 52
COc1ccc(Br)c(C(=O)N(C)CC(=O)Nc2ccc(N3CCOCC3)cc2)c1	Autofluor counter 21018 (no result: VHR inh abs)
Cc1ccc(O)c(C(=O)c2cc(C#N)c3nc4ccccc4n3c2)c1	MazEF act 90
NS(=O)(=O)c1ccc(NC(=O)c2cccc3ccccc23)cc1	none
Cc1nn(-c2ccccc2)c2nc(=O)n(-c3ccccc3)cc12	VHR inh abs 56
CCCCOC(=O)c1ccc(NS(=O)(=O)c2cc(-c3nnnn3CC)ccc2OC)cc1	none
CC(C)c1ccc(/C=C/c2[nH]c(=O)[nH]c(=O)c2[N+](=O)[O-])cc1	BoNT-F LC inh 37.3
COc1cccc(CNC(=O)CCn2c(=O)oc3ccccc32)c1	Autofluor counter 25239
COc1cc(-n2c(C)nc3cc(C(=O)O)ccc32)cc(OC)c1OC	none
Cc1ccccc1NC(=S)NNC(=O)c1ccoc1C	Autofluor counter 24040
O=C(COc1ccc(F)cc1)NCC1CCCO1 (centres undefined)	Autofluor counter 24747, BoNT-A LC inh2 inconclusive
COc1ccccc1-c1nnc(SCC(=O)Nc2c(Cl)cccc2Cl)o1	Autofluor counter 19236
CCCn1c(N/N=C\C=C\c2ccccc2)nc2c1c(=O)[nH]c(=O)n2C	none
COc1cccc(C(C(=O)NC(C)(C)C)N(Cc2ccc(F)cc2)C(=O)CCC(=O)Nc2cc(C)on2)c1OC (centres undefined)	none
Cc1cc(NC(=O)c2cccnc2)ccc1NC(=O)c1ccco1	Autofluor counter 22536

Source: PubChem BioAssay
